Laboratory results reported in PubChem BioAssay.

Tested on: XIP peptide (Xip251-270) binding
Assay: XIP fragment 251-270 binding compounds – biochemical, small-molecule microarray, fluorescence 635/667 nm, 0.1 µg/mL protein, primary screen (AID 1182)
Conditions: fluorescent protein binding, 635 nm, higher = more signal, called active from +8 up or from −8 down

Composite z-score, inactive:
O=C1O[C@H](c2ccccc2)[C@H](c2ccccc2)N2[C@H]1[C@@H](C(=O)Nc1nc3ccccc3s1)[C@]1(C(=O)Nc3ccc(C#CC4(O)CCCCCC4)cc31)[C@H]2c1ccc(O)cc1 2.76
CCCC=C(CCC)[C@@H](NS(=O)(=O)c1cccc(C(F)(F)F)c1)c1ccc(C(=O)OC)cc1 0.0637
C=CC[C@@]1(C(=O)NCC(O)CO)N=C(c2ccc(OCCCO)cc2)O[C@@H]1c1ccccc1CN=[N+]=[N-] (stereo partly specified) 0.336
Cc1ccccc1C(O)C1C=CC2C(=O)N(c3ccccc3)C(=O)C2N1Nc1ccc(C#N)cc1 (stereo unspecified) 3.08
O=C1O[C@H](c2ccccc2)[C@H](c2ccccc2)N2[C@H]1[C@@H](C(=O)Nc1nc3ccccc3s1)[C@]1(C(=O)Nc3ccc(C#CC4=CCCCC4)cc31)[C@H]2c1ccccc1OCCO 0.0485
CCCNC(=O)[C@@H]1c2ccccc2C(=O)N(Cc2cc(F)cc(C(F)(F)F)c2)[C@H]1c1ccc(CO)cc1 0.395
COc1ccc(NN2C(C(O)c3cc(OC)c(OC)c(OC)c3)C=CC3C(=O)N(C4CCCCC4)C(=O)C32)cc1 (stereo unspecified) -0.0682
CCOC(=O)C[C@H]1[C@H](OC(=O)c2cc3ccccc3oc2=O)[C@@H](NC(=O)c2ccc3ccccc3c2)c2cc(OCCCO)ccc2N1C(=O)c1ccc2ccccc2n1 0.227
O=C(NCc1ccccc1)c1ccc(Br)cc1[N+](=O)[O-] 0.103
COc1ccc([Si](C)(C)[C@@H]2[C@@H](CCO)O[C@]3(C(=O)N(Cc4ccc(NC(=O)[C@H](C)O)cc4)c4ccccc43)[C@H]2C)cc1 0.894
COC(=O)C(CC#Cc1ccc2c(c1)[C@]1(C(=O)N2)[C@H](C(=O)N2CCCCCCC2)[C@H]2C(=O)O[C@H](c3ccccc3)[C@H](c3ccccc3)N2[C@@H]1c1ccc(O)cc1)C(=O)OC 0.431
CCOC(=O)C[C@H]1[C@H](OC(=O)Cc2ccc3c(c2)OCO3)[C@@H](NC(=O)c2ccc3ccccc3c2)c2cc(OCCCO)ccc2N1C(=O)Cc1ccc(OC)cc1 1.46
COC(=O)[C@@]1(Cc2ccccc2N=[N+]=[N-])N=C(c2ccc(OCCCO)cc2)O[C@H]1c1ccccc1CN=[N+]=[N-] 0.367
O=C1OCC=C[C@H]2OC34C=CCN(Cc5ccccc5)C(=O)[C@H]3N(CCCCCO)C(=O)[C@@H]4[C@@H]12 (stereo partly specified) 0.211
Cc1ccc(S(=O)(=O)N2[C@@H](c3ccccc3)C(C(=O)O)=CC[C@H]2c2ccccc2)cc1 -0.141
C=CC[C@@]1(C(=O)N2CCOCC2)N=C(c2ccc(OCCCO)cc2)O[C@@H]1c1ccccc1 1.79
[N-]=[N+]=NCc1ccccc1C[C@]1(C(N)=O)N=C(c2ccc(OCCCO)cc2)O[C@H]1c1ccccc1CN=[N+]=[N-] 1.04
COCCCNC(=O)[C@@H]1c2ccccc2C(=O)N(CC23CC4CC(CC(C4)C2)C3)[C@H]1c1ccc(CO)cc1 0.428
Cc1ccc(N2C(=O)c3ccccc3[C@@H](C(=O)NCc3ccccc3)[C@@H]2c2ccc(CO)cc2)nc1 -0.337
O=C(CS)NCCCCCNC(=O)[C@H]1C[C@H]2C(=O)N3CCC[C@H]3C(=O)N2[C@H]1c1ccc(O)cc1 0.215
CC(C)[Si]1(C(C)C)OCc2cc(C3CC3)nc(-c3ccccc3)c21 0.119
COCC(=C=CC[C@H](O)c1ccc(OCCO)cc1)C[C@H](O)c1ccccn1 0.495
C=CCNC(=O)[C@H]1[C@@H]2C(=O)O[C@@H](c3ccccc3)[C@@H](c3ccccc3)N2[C@@H](c2ccccc2OCCO)[C@]12C(=O)N(C(=O)OCCOC)c1ccc(C#CCC(C(=O)OC)C(=O)OC)cc12 1.09
COC(=O)[C@H]1[C@@H]2COc3ccccc3[C@H]2N[C@H]1C(=O)OC 0.22
C=CC[C@]1(C(=O)N2CCCCC2)N=C(c2ccc(OCCCO)cc2)O[C@H]1c1ccccc1N=[N+]=[N-] 1.01
C=CCNC(=O)[C@@H]1[C@H]2C(=O)O[C@H](c3ccccc3)[C@H](c3ccccc3)N2[C@H](c2ccc(OCCO)cc2)[C@@]12C(=O)N(C(=O)OCCOC)c1ccc(C#CC3(O)CCCCCC3)cc12 0.87
N#Cc1ccc(NN2C(C(O)c3ccc(I)cc3)C=CC3C(=O)N(c4ccccc4)C(=O)C32)cc1 (stereo unspecified) 0.816
[N-]=[N+]=NCc1ccccc1[C@H]1OC(c2ccc(OCCCO)cc2)=N[C@@]1(Cc1ccccc1N=[N+]=[N-])C(=O)NCc1ccccc1 0.0116
NC(=O)[C@H]1[C@@H]2C(=O)O[C@@H](c3ccccc3)[C@@H](c3ccccc3)N2[C@@H](c2ccc(O)cc2)[C@]12C(=O)Nc1ccc(C#CCCO)cc12 -0.0876
CO[C@H]1O[C@H](CO)[C@@H](OC(=O)CCc2ccccc2)[C@@H]2OC(=O)[C@H](Cc3cccc(Br)c3)C/C=C/C[C@@H](Cc3cccc(Br)c3)C(=O)O[C@@H]12 0.0304
CCC1=C2CN(Cc3ccccc3Br)[C@@H]([C@@H](O)Cc3ccccc3)C2C=CCC1 (stereo partly specified) -0.314
CC[C@@H]1C=C(C(=O)O)[C@H](c2ccccc2)N1S(=O)(=O)c1ccc([N+](=O)[O-])cc1 -0.0477
[N-]=[N+]=NCc1ccccc1C[C@]1(C(=O)N2CCCCC2)N=C(c2ccc(OCCCO)cc2)O[C@H]1c1ccccc1CN=[N+]=[N-] 1.52
C=CC[C@]1(C(=O)OC)N=C(c2ccc(OCCCO)cc2)O[C@H]1c1ccccc1CN=[N+]=[N-] -0.127
C=C[C@H](OC)[C@@H](OC(=O)Nc1ccc(SC)cc1)c1ccc(O)c(F)c1 2.52
O=C1C2C=CC(C(O)C(c3ccccc3)c3ccccc3)N(Nc3ccc([N+](=O)[O-])cc3)C2C(=O)N1c1ccccc1 (stereo unspecified) -0.0268
